Data reported in the supplement of paper PMC6555819.

Legend:
Test in all cases: PBM binding z-score (relative to random genomic background probes); higher = stronger binding; sequences stand for … in GC…GCGATTGACAGCGTAGAATGAAGG
[1] = tested on: RARb homodimer (NR concentration 270 nM)
In short: (§1)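 Antibodies against each partner of ligand-free nuclear receptor dimers (one per run) detected binding on custom Agilent 4×180K protein-binding microarrays after 1 h incubation. The double-stranded probes had 34-nt variable regions carrying direct-repeat seeds, single-nucleotide variants, half-site ablations and random human genomic background sequences. Binding z-scores, from regression-normalized fluorescence, use the random background probes as reference.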

[2] = tested on: RARg:RXRa (NR concentration 270 nM, RXRa partner concentration 90 nM)
In short: as §1

[3] = tested on: RARg homodimer (NR concentration 270 nM)
In short: as §1

[4] = tested on: RXRa DBDmut IVT, anti-RXR (DBD mutation: RXRa K156A/R161A, NR concentration 90 nM)
In short: as §1

[5] = tested on: RXRa homodimer (NR concentration 180 nM)
In short: as §1

[6] = tested on: THRa:RXRa (NR concentration 90 nM, RXRa partner concentration 90 nM)
In short: as §1

[7] = tested on: THRa homodimer (NR concentration 90 nM)
In short: as §1

[8] = tested on: VDR homodimer (NR concentration 270 nM)
In short: as §1

Sequence | PBM binding z-score [1] | PBM binding z-score [2] | PBM binding z-score [3] | PBM binding z-score [4] | PBM binding z-score [5] | PBM binding z-score [6] | PBM binding z-score [7] | PBM binding z-score [8]
TCTATTAGTTGAAGTGCAACCGACGAGTCCGTTT | 0.42 | 0.379 | 0.172 | 1.58 | 0.754 | 0.107 | 0.145 | 1.83
TCATAGAGGTAAAAGGTGAAAGTCGGTGTGGTAA | 1.72 | 2.5 | 0.912 | 1.01 | 4 | 1.97 | -0.0823 | -0.219
CCTACTGGGCAATTCAGAGGTCATTGATCATATG | 3.57 | 3.21 | 2.73 | 0.679 | 3.76 | 2.98 | 1.16 | 3.05
TTACCAAGGTGAAGGTCGTTGATCCCTCTGTAGA | 1.7 | 1.29 | 1.32 | 0.0227 | 1.7 | 2.34 | 1.1 | 1.15
TATAGTTGGTCAAAGGTCACACACTCGAAATGCG | 5.04 | 7.01 | 6.33 | 0.941 | 8.14 | 4.24 | 1.79 | 2.12
CAGACTAGGTCACAGAGGTCAAAGTCCGTGCGTA | 5.42 | 7.17 | 7.46 | 3.41 | 7.88 | 4.6 | 2.91 | 7.08
TTACCAAGATGAAGGTCGTTGATCCCTCTGTAGA | 0.806 | 0.203 | 0.0937 | 0.4 | 0.993 | 0.726 | -0.149 | 0.756
TCTGCTAGGTCAGTTTGTCAGCTAACGAGCTGCC | 1.74 | 1.84 | 2.44 | 0.8 | 0.666 | 0.996 | 0.0715 | -0.975
GGGACGAGGGCAAGTTGATAGCAGAGTTTGATGG | 1.99 | 1.89 | 2.46 | 2.62 | 1.06 | 1.61 | 0.723 | 2.05
AGAACGAGGGCACGCTGAGTTGGTAGCAGAGTAG | 1.01 | 1.69 | 2.37 | 1.55 | 1.19 | 1.56 | -0.105 | 0.953
TCATATAGGTAAATGCTAGGTGAAACTCCGATCT | 0.638 | 0.657 | 0.3 | 1.3 | 0.917 | 1.65 | 0.67 | 0.32
CCTACTGGGCTAAAAAGGTCATTGATGCCGATAA | 4.14 | 4.08 | 3.54 | 0.543 | 4.39 | 3.01 | 0.22 | 2.22
CCAGACAGGTGAGAAGGTGACTCAGCCTCGATTA | 1.23 | 1.04 | 0.771 | -0.175 | 0.552 | 0.445 | 0.379 | -0.284
TCTTGTAGATGAAAGGTTAAGAAAGCCGAAGCCT | 1.17 | 1.2 | 0.987 | 1.1 | 2.39 | 0.806 | -0.431 | -0.24
CCAGACAGGTGAGAAGGTAAATCAGCCTCGATTA | 0.187 | 0.461 | 0.353 | -0.268 | 0.202 | 0.113 | -0.24 | -0.437
TCATATAGGTACATGCTAGGTGAAAGTCCGATCT | 0.598 | 0.521 | 0.462 | 2.05 | 0.745 | 2.02 | 0.723 | 0.987
CGTCCAAGTTCAGAGAGGTCAGTGAATGCCGAGT | 4.58 | 4.46 | 5 | 4.24 | 3.48 | 3.14 | 1.43 | 7.06
TCATTTAGGTAAATGCTAGGTGAAAGTCCGATCT | 0.541 | 0.116 | 0.0576 | 1.57 | 0.519 | 1.69 | 0.878 | 0.0956
CGTCCAAGGTCAAAGGACAGTGAAGAGATGACGG | 4.02 | 5.79 | 6.52 | 3.52 | 5.67 | 3.76 | 1.95 | 2.37
AGACTGAGGTTAAGATCAGGGAAACAGAATACAT | 0.774 | 2.09 | 1.38 | 0.593 | 2.21 | 2.35 | 0.489 | 0.3
TCGAGTAGGTTAGTCGTGGCATTCAGCCAACATA | -0.359 | -0.49 | -0.451 | -0.0351 | -0.388 | -0.461 | -1.11 | -0.659
CGTCCAAGGTCAAAGGTCGGTGAAGAGATGACGG | 4.52 | 7.18 | 6.2 | 3.85 | 8.84 | 4.24 | 2.17 | 2.78
TCTATTAGATGAAGGGCAACCGACGAGTCCGTTT | 1.1 | 0.508 | 0.672 | 1.4 | 0.961 | 0.13 | -0.334 | 0.972
TCTTGGAGATCAAGCAGGTTAAGAAAGCCTGAGT | 0.0966 | 0.06 | -0.27 | 0.163 | 0.643 | 0.589 | -0.604 | 0.0474
ACTTACGGGTTAACGAGGTTATAGCACGCGTATA | 1.62 | 2.26 | 1.43 | 1.02 | 3.01 | 3.09 | 0.992 | 1.96
GCATATAGGTAATACAAGGGGAAAGTCCGATTGT | -0.0469 | 0.247 | 0.368 | 0.734 | 0.3 | 1.94 | -0.473 | 0.0263
CGAACTAGGTCAGAACAGGACCGTGAAGGATGAT | 1.66 | 2.43 | 3.01 | 0.494 | 1.17 | 1.56 | -0.264 | -0.342
GCATATAGGTAATGCAAGGTGAAAGTCCGATTGT | 0.843 | 0.513 | 0.479 | 0.239 | 0.519 | 4.1 | 0.825 | -0.0965
